Compound activity deposited in PubChem BioAssay by National Center for Advancing Translational Sciences (NCATS).
The list is not random: actives were taken first. Their share in the collection is about 10%.
BAZ2B block = BAZ2B (human) inhibition. AlphaScreen BAZ2B-H3K14Ac peptide displacement. 4.4% of 360,000 active. Potency, µM (titrated, usually from 114 µM), inactives show at the highest dose activity change, negative = inhibition, actives largely listed as inhibitors; note: % is set by controls: 0 for no effect and ±100 for the full control effect; nearly all actives have a fitted effect of over 60% in size
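AlphaScreen luminescence quantifies BAZ2B engagement of H3K14Ac peptide; the protein and biotinylated peptide are both at 50 nM final, buffer PBS pH 7.4 with 0.01% Tween-20, all steps at room temperature.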
G9a inh = inhibitors of human histone lysine methyltransferase G9a | G9a H3K9 monomethylation, AlphaScreen, 2 h | AID 504332 | Potency, µM (doses to about 102 µM), inactives show at the highest dose activity, negative = inhibition, most hits filed as inhibitors | 8.8% of 350,000 active; note: % is set by controls: 0 for no effect and ±100 for the full control effect; nearly all actives have a fitted effect of over 75% in size
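Enzyme 20 nM + cpd, 15 min RT; add b-H3K9 pep 500 nM / SAM 20 uM; 2 h RT; anti-H3K9me1 Ab 0.5 ug/mL + SA donor / anti-rabbit acceptor beads 20 ug/mL each, 10 min; AlphaScreen read.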
HP1b chromo inh = HP1-beta chromodomain-methylated histone interaction inhibition. AlphaScreen HP1-beta / biotin-H3K9me3 peptide binding. 0.56% of 390,000 active. Potency, µM (series often up to 114 µM), for the others: at the highest dose activity change, negative = inhibition, actives largely listed as inhibitors; note: nearly all actives have a fitted effect of over 70% in size
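AlphaScreen: HP1-beta (50 nM) preformed 30 min with biotin-H3(1-18)K9me3 peptide (50 nM) in PBS pH 7.4, 0.01% Tween-20. Compound added for 30 min at RT, then streptavidin donor/nickel chelate acceptor beads (10 ug/mL) for 30 min.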
GLS inhibitor = glutaminase GLS (human) inhibition | O94925 | GLS enzymatic activity, qHTS titration | Potency, µM (series often up to 45.5 µM), inactives show top-dose activity change, negative = inhibition, hits mostly inhibitors | 0.21% of 410,000 active | AID 624170; note: % is set by controls: 0 for no effect and ±100 for the full control effect
Target sequence (O94925 whole entry, looked up): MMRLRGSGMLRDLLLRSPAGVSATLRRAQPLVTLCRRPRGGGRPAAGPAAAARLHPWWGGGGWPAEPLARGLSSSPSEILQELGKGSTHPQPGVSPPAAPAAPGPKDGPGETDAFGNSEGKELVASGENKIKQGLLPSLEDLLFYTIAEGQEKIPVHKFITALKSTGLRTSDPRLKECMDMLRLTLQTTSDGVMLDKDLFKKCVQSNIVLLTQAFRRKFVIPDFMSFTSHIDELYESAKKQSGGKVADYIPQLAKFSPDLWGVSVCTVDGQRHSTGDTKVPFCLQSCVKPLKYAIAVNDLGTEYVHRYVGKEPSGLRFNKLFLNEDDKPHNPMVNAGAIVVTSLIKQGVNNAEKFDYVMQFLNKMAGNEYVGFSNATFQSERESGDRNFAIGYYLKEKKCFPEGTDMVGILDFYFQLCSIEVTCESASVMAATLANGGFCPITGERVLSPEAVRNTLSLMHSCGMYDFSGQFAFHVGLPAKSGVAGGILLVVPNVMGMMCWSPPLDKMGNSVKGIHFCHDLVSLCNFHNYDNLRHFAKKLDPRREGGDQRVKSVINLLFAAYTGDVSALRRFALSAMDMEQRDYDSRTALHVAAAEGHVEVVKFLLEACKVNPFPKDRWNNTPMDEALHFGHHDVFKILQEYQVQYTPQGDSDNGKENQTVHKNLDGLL
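Assay buffer: 45 mM KH2PO4 pH 8.2, 0.02% Tween-20. hKGA acts on L-glutamine (1 mM solution added); product glutamate is reported by an oxidase/peroxidase Amplex Red coupling, with fluorescence taken at baseline and 30 min.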
JMJD2A Tudor inh = inhibitors of human JMJD2A Tudor domain; Potency, µM (top dose mostly 114 µM), for the others: at the highest dose activity change, negative = inhibition, usual class: inhibitors; AlphaScreen JMJD2A-Tudor / H3K4me3 peptide binding; 4.4% of 390,000 active; note: % is set by controls: 0 for no effect and ±100 for the full control effect; nearly all actives have a fitted effect of over 50% in size
Starred values were filed as active, the others as inactive; ? = inconclusive; nt = no result shown; [ ] = another dose, or the depositor's remark. Calls come from the whole dose curve; as a rule, active = well fitted curve in the direction sought with a large enough effect; inconclusive = small, poorly fitted or top-dose-only effect, or another doubt; inactive = no such curve, though single readings can be large; an effect the other way counts as inactive or inconclusive. Potency is the fitted concentration of half-maximal effect.

SMILES | BAZ2B block | G9a inh | HP1b chromo inh | GLS inhibitor | JMJD2A Tudor inh
CC(C)NC(=O)c1sc(=S)n2c1[nH]c(=O)c1ccc(C(=O)NCCc3ccc(Cl)cc3)cc12 | -24% | 45µM* | -21%[57 µM] | ? | 35µM*
COC1=C(C(=O)O)N2C(=O)[C@@H](NC(=O)C(N)C3C=CCC=C3)[C@H]2SC1 (stereo partly specified) | nt | nt | nt | 0% | nt
CC(C)COc1ccc(C(=O)CCN2CCCCC2)cc1 | -11% | 16µM* | 55% | 5% | -13%
O=C(c1ccccn1)N(Cc1ccco1)C1(C(=O)NC2CCCC2)CCCCC1 | 8% | 31%[59 µM] | 41% | 1% | -20%[57.1 µM]
COc1cc(Cl)c(C)cc1Nc1ncnc2c1nc1n2CCCC1 | 4% | -10%[59 µM] | 23% | 4% | -11%
Cc1cc(C)c2c(=O)c3c(oc2c1)C(=O)N(CCCOC(C)C)C3c1ccccc1F (stereo unspecified) | 0% | 0%[59 µM] | 28% | -2% | -20%
O=C(Cn1cc(SCc2ccc(F)cc2)c2ccccc21)N1CCCCC1 | -26% | -1%[59 µM] | 49% | -2% | 3%
CC(C)N(C)Cc1nnnn1CC(=O)N(C)Cc1ccc(F)cc1 | 1% | -2% | 91% | -5% | -7%
Cc1cc(C(=O)N/N=C/c2c(C)[nH]n(-c3ccccc3)c2=O)n[nH]1 | 28µM* | -7% | 36% | 35% | 50µM*
CC[n+]1c(-c2ccccc2)csc1Nc1c(C)n(C)n(-c2ccccc2)c1=O | ? | ? | 33% | 13% | -24%
C[C@H]1CC[C@H]2C(=O)N3[C@H](c4cccc(N5CCCC5=O)c4)[C@@H](C)CC[C@H]3C(=O)N2[C@@H]1c1cccc(N2CCCC2=O)c1 | -38% | 50µM* | nt | nt | nt
O=C(c1c(F)cccc1F)N(Cc1ccccn1)C1CC1 | 79µM* | ? | 17% | -4% | -3%[11.4 µM]
CCOc1ccc(C(=O)c2cn(CC(=O)Nc3ccc(F)cc3)c3cc4c(cc3c2=O)OCO4)cc1 | -20% | -2%[59 µM] | 25% | -1% | -17%
CN(CCOc1ccc(Cl)c(Cl)c1)Cc1ccccc1 | ? | nt | -23% | -11% | 20µM*
CCOC(=O)c1cc2c(c(-c3ccccc3)n1)[C@H](CCO)N(S(=O)(=O)C(C)(C)C)C2 | nt | nt | 70% | 1% | -9%
CSc1ccc(S(=O)(=O)NCCCn2ccnc2)cc1 | -22% | 52% | 20% | 1% | -23%
COc1ccc(Nc2ncc(C(=O)N3CCN(c4ccc(OC)cc4)CC3)c3ccccc23)cc1 | -38% | 18µM* | 8% | 33% | ?
Cc1ccc(Cn2c(CCNc3nc(-c4ccc(Cl)c([N+](=O)[O-])c4)cs3)nc3cc(C(=O)NCCCO)ccc32)cc1 | nt | nt | 2% | 8% | 35µM*
CCc1nc2ccccc2c(C(=O)OCC(=O)N(C)Cc2ccccc2)c1C | nt | nt | 69% | 1% | 5%
CSC1=NCCN1C(=O)c1c(F)cccc1Cl | -1% | 50µM* | 51% | -12% | -4%
Cc1cc(C)nc(SCC(=O)Oc2ccc3oc(=O)cc(C)c3c2)n1 | -10% | 50µM* | -15% | 10% | -14%[11.4 µM]
COc1ccc(OCc2ccc(-c3nc(C#N)c(N4CCN(C)CC4)o3)o2)cc1 | 32µM* | 18µM* | ? | 1% | 56µM*
CCCCOCCCNC(=O)C[C@@H]1C[C@@]2(C(=O)OCC)CCCC=C2N(Cc2ccc3c(c2)OCO3)C1=O | nt | nt | nt | -22% | nt
Cc1ccccc1-n1c(-c2ccncc2)n[nH]c1=S | -36% | ? | 21% | -4% | 14µM*
O=c1cc(CN2CCN(c3ccccc3)CC2)c2ccccc2o1 | nt | nt | nt | 14% | nt
SMILES | BAZ2B block | G9a inh | HP1b chromo inh | GLS inhibitor | JMJD2A Tudor inh
Cc1c(Nc2cc(Cl)c3nonc3c2[N+](=O)[O-])c(=O)n(-c2ccccc2)n1C | -20% | 7.1µM* | -24% | 0% | -9%[11.4 µM]
COc1ccccc1C1C=C(c2ccc(Cl)cc2)Nc2nc(NS(C)(=O)=O)nn21 (stereo unspecified) | 3% | 50µM* | nt | nt | nt
Cc1cc(C)n2[nH]c(=O)c(N=Nc3ccc(S(N)(=O)=O)cc3)c2n1 | -22% | -43% | 23% | 0% | ?
Cc1ccc(-c2nc(CS(=O)CC(=O)NCc3ccc(F)cc3)c(C)o2)cc1 (stereo unspecified) | -3% | -10% | 16%[57 µM] | -1% | -18%
CCOC(=O)c1c(C)oc2c1c(C(c1cccnc1)N1CCOCC1)c(O)c1ccccc12 (stereo unspecified) | 40µM* | 4µM* | ? | 18% | 79µM*
C=CCNC(=O)c1ccccc1NC(=O)c1ccccc1N(C)S(C)(=O)=O | -34% | 50µM* | 19% | -3% | -10%
Nc1o[nH]c(=O)c1C1CCCCC1 | nt | nt | 11%[57 µM] | 6% | -3%
CCC(C)c1ccccc1OCCCCN1CCCC1 (stereo unspecified) | ? | ? | -11% | 3% | 3.2µM*
O=C(CSc1c2c(nc3cc(Cl)ccc13)CCCC2)NCc1ccco1 | -6% | -45%[59 µM] | 10% | -9% | -6%[57.1 µM]
